# TEAD-YAP block – TEAD-YAP interaction inhibition; HEK-TIYL cells, TEAD-Gal4/YAP UAS-luciferase luminescence; inhibition, % at 9.12 µM; 640,000 tested, 1.4% active; in the data active = inhibition above about 32%;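 also: 0% = median of test compound wells and 100% = reference inhibitor wells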
# FBW7 activator – activators of human E3 ligase FBW7. AlphaScreen FBW7–phospho-cyclin E peptide binding, activator screen. normalized activity (activation), % at 26.1 µM. Q969H0. 650,000 tested, 0.13% active; in the data active = normalized activity above about 1.9%;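 also: purified mutant Fbw7 with reduced substrate affinity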
# Target sequence (Q969H0 whole entry, looked up): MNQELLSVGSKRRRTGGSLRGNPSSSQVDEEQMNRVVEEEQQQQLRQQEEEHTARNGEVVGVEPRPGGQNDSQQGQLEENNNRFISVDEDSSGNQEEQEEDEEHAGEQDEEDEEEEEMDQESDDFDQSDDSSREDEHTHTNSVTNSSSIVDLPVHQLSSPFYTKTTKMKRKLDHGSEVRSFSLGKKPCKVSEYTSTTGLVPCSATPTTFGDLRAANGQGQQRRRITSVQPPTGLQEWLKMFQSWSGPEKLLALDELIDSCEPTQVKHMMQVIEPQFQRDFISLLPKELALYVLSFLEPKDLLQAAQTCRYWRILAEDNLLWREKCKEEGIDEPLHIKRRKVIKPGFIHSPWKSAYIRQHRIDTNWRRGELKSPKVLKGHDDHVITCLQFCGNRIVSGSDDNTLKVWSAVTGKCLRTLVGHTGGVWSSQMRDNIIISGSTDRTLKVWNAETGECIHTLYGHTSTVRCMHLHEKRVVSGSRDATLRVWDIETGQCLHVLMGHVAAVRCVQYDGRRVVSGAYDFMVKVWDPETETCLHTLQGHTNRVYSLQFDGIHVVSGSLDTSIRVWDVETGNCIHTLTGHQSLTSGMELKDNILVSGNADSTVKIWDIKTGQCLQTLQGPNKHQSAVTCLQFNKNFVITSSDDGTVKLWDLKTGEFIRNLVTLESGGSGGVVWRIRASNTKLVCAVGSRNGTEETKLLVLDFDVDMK
# GPR151 ag – activators of human GPR151 | Q8TDV0 | PathHunter beta-arrestin GPR151 cells, luminescence | activation, % at 11.2 µM | 650,000 tested, 1% active | AID 1508602; in the data active = activation above about 4.9%;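 also: 0% = median of compound wells and 100% = cells with positive control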
# MITF inh – inhibitors of human MITF; AlphaScreen MITF homodimerization, bead proximity signal; inhibition, % at 2.6 µM; 650,000 tested, 0.91% active; AID 1259374; in the data active = inhibition above about 50%;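 also: 0% = vehicle wells with protein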
# GPR151 conf act – human GPR151 activation, confirmation screen | GPR151 PathHunter beta-arrestin cells, luminescence, 90 min; % of EA-reagent control over plate median | shares compounds with GPR151 ag | activation, % at 11.2 µM | AID 1508609 | 6,700 tested, under 10 active;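 active = mean percent activation across replicates above the confirmation screen cutoff of 4.91%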
# GPR119 counter – activates human GPR119 in a GPR151 counter-screen; shares compounds with GPR151 ag; GPR119 PathHunter beta-arrestin cells, luminescence, 90 min; 0 = compound-well median, 100 = enzyme-acceptor control; activation, % at 11.2 µM; 6,700 tested, 0.3% active;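 active = mean percent activation in the counterscreen above 29.09%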;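 also: counterscreen on off-target GPR119 to flag nonselective hits from the GPR151 activator screen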
# Active calls of the source: *; / = not tested or not shown; ! = a repeat was not active. Most compounds without a hit are left out; they make up all but 3.5% or so of the library.
SMILES,TEAD-YAP block,FBW7 activator,GPR151 ag,MITF inh,GPR151 conf act,GPR119 counter
COc1cccc(-c2ccc(=O)n(CC(=O)Nc3ccc(Cl)c(C(F)(F)F)c3)n2)c1,-2,0,18*,-7,1,-1
CC(=O)Nc1cnn(-c2ccc(C(=O)NC(c3ccncc3)c3ccccc3C)cc2)c1 (stereo not given),-7,0,5.4*,-4,0,1
O=[N+]([O-])c1cccc(C2SCCN2S(=O)(=O)c2ccc(Br)cc2)c1 (stereo not given),5,0,5.8*,12,-1,-17
CC1CCN(CC(O)COc2ccccc2Br)CC1 (stereo not given),0,0,0,-11,/,/
COc1ccc(NC(=S)NNS(=O)(=O)c2cccc([N+](=O)[O-])c2)cc1,-11,0,4.9*,-24,0,-13
COc1ccc(C(=O)Nc2ccc(S(=O)(=O)N3CCCCC3)cc2)cc1Br,-1,0,-1,2,/,/
C=C1C(=O)OC2CC3(C)CCCC(C)C3=CC12 (stereo not given),11,0,6.2*!,6,1,3
CCOC(CNc1nc(OC)cc(OC)n1)(OCC)c1ccccn1,1,0,5.0*,-4,1,5
COc1ccc(CCn2c(=O)[nH]c3c(C(N)=O)nc(-c4ccccc4)nc32)cc1,-2,0,1,-10,/,/
O=C(Nc1cc(Cl)ccc1Cl)N[C@H]1C[C@H]2C(=O)N3CCC[C@@H]3C(=O)N2C1,-13,0,-1,-9,/,/
CC(=O)NC(c1ccco1)c1cc(Cl)c2cccnc2c1O (stereo not given),32,0,15*,76*,0,-8
c1cnc2ccc(Nc3nc(NC4CC4)c4ncn(-c5ccsc5)c4n3)cc2c1,9,0,1,18,/,/
CC1=C(C(=O)OC2CCCC2)C(c2ccc(I)cc2)C2=C(CC(C)(C)CC2=O)N1 (stereo not given),-7,0,-1,6,/,/
COCCCn1c(=O)[nH]c2ncc(-c3cc(OC)c(OC)c(OC)c3)nc21,-10,-1,6.0*,9,0,9
Clc1ccccc1-c1nc(N2CCN(c3ccccc3)CC2)nc2ccc(Br)cc12,-2,0,0,-4,/,/
Cc1nccc2[nH]c(=O)c(C(=O)NCCc3ccccc3)cc12,9,0,7.3*,4,0,3
CCCC(=O)NCCc1ccc(F)cc1,-11,0,19*,-6,1,7
O=C(Cc1ccccc1)N1CCC(=O)N(CC2CC2)CC1,0,0,9.9*,10,0,1
Cc1ccccc1-n1c(SCC(=O)Nc2nccs2)nnc1-c1ccncc1,21,0,-1,0,/,/
Cn1c(Nc2nc(NCc3nc4ccccc4[nH]3)c3ncn(-c4ccccc4)c3n2)nc2ccccc21,19,0,0,10,/,/
CC(=O)c1ccc(NC2=C(N3CCOCC3)C(=O)c3ccccc3C2=O)cc1,0,0,0,3,/,/
COCCn1c(SCC(=O)NC2CCCC2)nnc1-c1ccncc1,-3,0,0,0,/,/
Cc1ccc(-c2noc(CN(C(=O)C(C)(C)C)C(C)C)n2)cc1,-23,0,0,0,/,/
Cc1ccc(-n2c(CNS(C)(=O)=O)nnc2SCc2ccc(F)cc2)cc1,15,0,4.9*,13,1,-1
CCc1ccc(OCc2nc(-c3ccncc3)no2)c(Br)c1,-63,0,0,-2,/,/
SMILES,TEAD-YAP block,FBW7 activator,GPR151 ag,MITF inh,GPR151 conf act,GPR119 counter
COc1cccc(C(=O)N[C@H]2C[C@H]3C(=O)N[C@@H](CCCCN)C(=O)N3C2)c1,2,0,5.8*,11,0,11
Cc1cc(=O)oc2c3c(ccc12)OC(=O)/C3=C\c1ccc(Br)cc1,2,0,1,8,/,/
CCOc1ccc(C2C(C(=O)OC3CCCCC3)=C(C)NC3=C2C(=O)CCC3)cc1OC (stereo not given),4,0,1,-7,/,/
C[C@@H]1CN(Cc2ccc3c(c2)CN(Cc2ccc4c(c2)CCO4)CCO3)C[C@H](C)O1,-13,0,6.5*,-1,0,4
C=CCNC(=O)c1ccccc1NC(=O)CN(c1cccc(Cl)c1C)S(C)(=O)=O,3,0,5.2*,-3,0,-5
COC(=O)c1c(NC(=O)c2cc(-c3ccc(CC(C)C)cc3)nc3ccccc23)sc(C)c1-c1ccccc1,4,1,5.1*,14,2,17
O=[N+]([O-])c1ccc(-c2ccc(S(=O)(=O)N3CCOCC3)cc2)cc1,9,0,5.6*,3,-1,-13
N/C(=N\OC(=O)CCC1CCCC1)c1ccc(Cl)cc1,2,0,6.0*,17,1,7
COc1ccc(CCNC(=O)c2csc(-c3cccs3)n2)cc1,-3,1,0,18,/,/
COc1cccc(S(=O)(=O)N2CCC(c3nc(-c4cccnc4)no3)CC2)c1,2,1,7.4*,29,-1,-11
O=C(NC(c1ccccc1Cl)c1ccc2cccnc2c1O)c1ccccc1 (stereo not given),72*,-1,7.5*,-4,0,1
COc1ccccc1-c1coc2cc(OC(=O)C(C)(C)C)ccc2c1=O,8,0,6.9*,17,1,-3
O=C(NNC(=S)Nc1ccccc1Cl)C1CC1,6,0,6.0*,5,1,9
CC1=NNC(=O)C1CCC(=O)N/N=C(\C)c1ccc2ccccc2c1 (stereo not given),0,0,3,-4,/,/
CC1=NN(c2ccc(Cl)cc2)C(=O)/C1=C/c1ccc2c(c1)OCO2,0,0,0,7,/,/
CCOC(=O)c1ccc(NC(=O)C2CC(=O)N(Cc3ccc4c(c3)OCO4)C(=Nc3ccc(Cl)cc3)S2)cc1 (stereo not given),-11,0,0,0,/,/
CCCNc1ccc2ncc(-c3cc4ccccc4s3)n2n1,-11,0,3,-13,/,/
O=C(O)c1ccc(COc2ccc(Cl)cc2[N+](=O)[O-])o1,4,0,-5,-4,/,/
Cc1ccc(S(=O)(=O)NCC(=O)NN=C2CCC(C)CC2)cc1 (stereo not given),-1,0,6.5*,-12,-1,-15
Nc1ccc(C(=O)Nc2ccc(O)cc2)cc1,26,0,0,6,/,/
Cc1ccc(CNC(=O)C(C)SCc2ccccc2)cc1 (stereo not given),-2,0,8.1*,-7,0,12
CN(C)c1ccc([N+](=O)[O-])cc1/C=N/NC(=O)c1cccnc1,4,0,0,-1,/,/
O=C(N/N=C/c1cc(Cl)cc([N+](=O)[O-])c1O)c1ccccc1O,-1,-1,5.1*,7,-1,4
Cc1cc2c(c(-c3cnccn3)c1)OC(CNC(=O)c1cccc(C)c1C)C2 (stereo not given),12,1,2,7,/,/
Cc1ccc(C(=O)/C(C#N)=N/Nc2c(C)n(C)n(-c3ccccc3)c2=O)cc1,24,-2,1,48,/,/
